From the supplement of paper PMC12632987
Whole data set: some 1,800 sequences, median “median log2 fold change of GCK-ALFA target abundance (FLAG IP / Myc IP barcode read proportion)” near 0.14, cut for the lowest 2% near -0.84. Many of the other results were omitted from the sample, so the lowest values are more common in it than they were.

B1: traf2_out_13_95_1152 (protein)
chain: SKELAEKINQIADDMLDQVEAKLQALLEKMKAAGKGVEEVQKALDLARYRSVNEAIALLEELSKKYPEFKELFDATIKEIKAIIREAGRKVAELIKEEEA
B2: traf2_out_11_131_656 (protein)
chain: MDAVAMAESAAERVDERLEIAKTLSPEERLRLARQSLDSLEALAEYLKEHVKEMSKEDVEKAAKILRESAEKILEFSPEVEEEAKEVEEAIKKLLEAAKA
B3: traf2_out_20_38_2032 (protein)
chain: SEEEEEERRLEEAIEVANEAYDRYTARFEEWQAAGKTVEEIAEETKKEVKELLEKAGLEEEAKILIEDIDLALSSPDAVRLLVRILARAEALVWQKEKEK
B4: traf2_out_19_16_1989 (protein)
chain: SKEEAEKLKKEMNKYLDEALELAKEAVENLDELSREELMDKLVEISELMRKAKELLQKYLELNKDDEEERKKVTEEFDKKYDEIMKLMTIIVKKIEELLK
B5: traf2_out_11_155_670 (protein)
chain: SEKQKLNNELVNELTEIADELKEKVEKILKEAAAAHPEHAEELAAVIASGKTLSGRSFARLAAQKFRELGLEEEAKKVEELLEEAQKKMNEVVKKYEEKL
B6: traf2_out_3_89_2310 (protein)
chain: GAERERTIEEMRREMERYIRGFRKSAERVAKEMLEDGMSLETLRGVLEAAKSALLEVLRERMRERGLSEEEIEELLEEAGRELDKVVEEVVAEAEERRKA
B7: traf2_out_17_162_1600 (protein)
chain: SELEKFKEKIEKELEELEKERKELEKKLKEIDSLSKEELTDLLVEASEKRRKALELLEKLEENKEKLDKEFYEKYKKRAEEIAEEFQRIANEIMKKLEEK
B8: traf2_out_20_38_2010 (protein)
chain: SEEEKEKEKLEKLVEVANEAYDKYSAEFEKWKAEGKTVEEIAEEVKKRVKEKLSAAGLEEEAKILIEDIDLALSSPNAWRLLVRTLARADALVKQKELNK
B9: traf2_out_17_162_1551 (protein)
chain: SALEEELERLEEELRRLEEELERLKKELENLEKKSKEELTDLLVEASEARRRARELAERLRELEPLIGEERAGELRERAEEIAEELQRIANKIYKELEKK
B10: traf2_out_20_38_2037 (protein)
chain: SEEEEEEKKLQEVIDVANEALDKYEKKIAEWKAEGKTVEEIAEAAKEEVRRLLEEVGLEEEAEILVEDIDRALSSPDAERLIARILARAVALVKQKELNK
B11: traf2_out_11_169_882 (protein)
chain: EEKEKNRKFNDFALELNDKAKKELLAFAEELAKKLGLDVAEVKAIFEANKNSSLSALAAALIEYFRSKGHEDAAAAVLAKYEELQEKINKEGTKKLKELE
B12: traf2_out_17_178_1712 (protein)
chain: SKEEARKEISAATDEMIDLAEAAATRLLEIARKEGSLSPEELAELERARRLGSARTTLALMERAIPKSKSAEEVQAILDEFRKRYAELSKKIAEALEKYE
B13: traf2_out_20_38_2005 (protein)
chain: SEEEEEERRLKIIIEAANEELDRWEKEIEELKAEGKTVEEIAERAKEEVRRLLTAAGLEEEAEELIAEIDLVLDSPDALDAIARILARAKALVVQKELNK
B14: traf2_out_20_3_2071 (protein)
chain: KELEEEAERELERALELLKRAAELADEETAKRLEELIKRLKASRELSVDDRLVVVSEVRREVLELAEEAKAAGKEELAKELEEAAEALNRAAQLLYDILQ
B15: traf2_out_13_95_1038 (protein)
chain: SKELAEKIMEIADEMEERSLALLEAAKEELADDPEAVAVLTEAKRLAETKGISEALHLLREASAANPEHAARFDALIEELEAIRREAGRKVAKLIKEEEE
B16: traf2_out_15_48_1367 (protein)
chain: DAAAYRAAMNAAADRIIATKDEVKKEVKELAKVASPEVKKKLNEVAKLIEAGAGSQEIIAALKEAAKVASPELKAKLEELAERLRAARREASAIAAAMAK
B17: traf2_out_13_95_1077 (protein)
chain: SKETNEKIMEIADEMLDKVNEVLEELAEKVKDDPEMKAKVEEALHLATHRGINEAIHLLKKLAEENEEYKELLEEAIKKLEEIKEKAGKEVAKLLKEEEE
B18: traf2_out_13_95_1157 (protein)
chain: SAELAKKIMEIADEMLDRSLAVLDALLAKAKAAGKLEAEVAEARHLAETRSINEAIAKLRELAKAHPEFKAELDAAIAELEALRREAGRKVAELIKEEEE
B19: traf2_out_17_162_1532 (protein)
chain: SELEERLRELEEELRELEKRLEELEKELENLENMSKEELSDLLVEASEARRRALELAEELRELRSEIGEERAEELIRRAEEIAERLQRIANKIYEELEKK
B20: traf2_out_17_162_1490 (protein)
chain: EELEERLRELERRLEELERRLKELEEKLKNIDKLSKEELTDLLVEASEAKREARRLAEELRELRERTGREELEELIRRAEEIAERLQRIANIIYKELEKK
B21: traf2_out_17_162_1548 (protein)
chain: GELEERLKELEEELEELERRAEELESLLPELPKLSKEELTDLLVEASEARRRARRLAEEIEKLKEEIGEERAEELRERAEEIAERLQRIANAIYKELEKK
B22: traf2_out_18_3_1898 (protein)
chain: SEEKLKEISEKIDEIIDEVTAKAREVLDWLEKNKPEVKERIAALRADLEAGAGPFGILRELARLAKEAGEEEKAKEIEEFLKEKSKELQELVDEYLELRA
B23: traf2_out_13_95_1133 (protein)
chain: SAETAKKIMEIADKMLDEVEKILEELLKIFEKKGIGVEEIKEALYLARHQSINEAIAKLEELSKKYPEFKEELDKAIEEIKALREKAGKEVAEILKKEKE
B24: traf2_out_1_27_1000 (protein)
chain: STEEERELLRRANREIGRASPEEQVEIIKRTLREALERGIDSPEHIAVVLILMLGDEETRERAIEAAREVLREAGISEEAIERMERRVRSGWERLDRLLA
B25: traf2_out_11_169_815 (protein)
chain: EEAEKNRKINDFALELNDEAKKKLLEHAKKLAKEAGLDVEEVEKIFEENKNKSLSAVAAALIKYFRSKGKEEEAEAVLKKYEELKEEINKKVTEKIKELE
B26: traf2_out_13_95_1055 (protein)
chain: SAETAAKINEIADEALERALALLRAAQEEVADDPAASAVLAEALRLAETRGISEAIHLLREAQAADPAHAERFAALIEELEAIRREAGRRVAEVLKEEKE
B27: traf2_out_18_64_1955 (protein)
chain: SELDEEIDRLVDEMDERRRLRLALARALQARAAADPAWQPLLDYFHAHVNDIGAAGARRMLALLAAGAPPAELRAVMEEDLGEGRELQRRLAELLEKREK
B28: traf2_out_18_117_1787 (protein)
chain: MEREEIIERLKEIAEETGRAASELGKLVLEKWEELTPEEKSEAFDVLADLSEVRREAQLLIIEIEEKNLPIEEAKKRLEELEKRAEEALKRAEEKIKRIK
B29: traf2_out_17_178_1705 (protein)
chain: SKEEARKKISEATDKMIDLAQEAAERLLEIAEREGSLSPEELAELRRARRLGSARTTLALMRRAIPRSRSAEEVRRLVEEFEKEYRELSKIIAEELKKYE
B30: traf2_out_13_95_1155 (protein)
chain: SKELAEKIMEIADRMLDEALAVLDELLAAAKAAGKLEEEVARARHLAEHHSINEAIALLRELAKAHPEFKEELDAAIARLEALRREAGREVAELIKKEKE
B31: traf2_out_13_95_1102 (protein)
chain: SRELAEEIMKIADEMIDKANEILEELLKIAKEKGVAEEEVKEALYLAEHRSIREAIHKLKELAKEYPELKEEFEEAIEKLEKLIEEAGKKVAELIKEEKE
B32: traf2_out_6_166_2459 (protein)
chain: ESETLKEIREIIKELSKYSTEIIVKAFDEVAKKVDEESARILRQLKSAVEQAEKLGLDVETALTATVLGLITLGVPEETLLKLLKEVLKEAKKIAEEKEK
B33: traf2_out_13_95_1054 (protein)
chain: SAETAEKINEIADEALEEALALLEEARAEVADDPEASAVLDEALRLAETKGISEAIHLLEEARAADPAHAERFAALIERLRAIRREAGRKVAEVLKEAEE
B34: traf2_out_14_166_1277 (protein)
chain: MTPEEIERIRKIVDELEPLTDAAVARARAILDKVRDKLSPEDLARVEALLALAARNIGSSAINALREIAKIYKKAGLDEAAAAMQALADELEEKLKKLNK
B35: traf2_out_6_156_2405 (protein)
chain: MLEEIEEETLKEIEELIKELAAASEEKKIAYISKIAGTFYRGLQRARAAGASVEELEAFGKRVLEKTKELLDEEGLPQDVKDLILSSLNAVFDVALAEAR

Biological target: T1, TRAF2, Q12933
T1 chain: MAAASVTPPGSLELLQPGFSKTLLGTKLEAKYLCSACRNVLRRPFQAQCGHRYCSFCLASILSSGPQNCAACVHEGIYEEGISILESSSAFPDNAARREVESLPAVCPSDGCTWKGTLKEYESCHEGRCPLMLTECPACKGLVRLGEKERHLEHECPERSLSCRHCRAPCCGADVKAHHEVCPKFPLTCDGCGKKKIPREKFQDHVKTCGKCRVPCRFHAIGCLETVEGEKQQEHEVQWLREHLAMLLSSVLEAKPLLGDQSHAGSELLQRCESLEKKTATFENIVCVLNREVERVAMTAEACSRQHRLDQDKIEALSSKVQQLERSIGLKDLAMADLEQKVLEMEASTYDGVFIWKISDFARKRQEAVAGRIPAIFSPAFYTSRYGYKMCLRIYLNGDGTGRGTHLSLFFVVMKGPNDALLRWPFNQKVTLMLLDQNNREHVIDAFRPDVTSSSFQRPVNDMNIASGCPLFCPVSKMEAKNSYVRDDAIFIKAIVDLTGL
Test: median log2 fold change of GCK-ALFA target abundance (FLAG IP / Myc IP barcode read proportion) (log2 ratio); each designed protein is fused to an ALFA-tag nanobody in HEK293 cells to bring the named protein to FLAG-tagged glucokinase (GCK); Myc marks an untargeted standard; higher = target protein stabilised (more abundant)
Settings: target protein: 3xFLAG-MCP-GCK-ALFA reporter; HEK293 landing pad (RPLP)
In short: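 HEK293 landing-pad cells received a recombined binder library fused to the ALFA nanobody and were induced with 2 μg mL^−1 doxycycline, then transfected with a plasmid encoding a FLAG-tagged target and a Myc-tagged standard. Lysates were collected after 48 h for anti-FLAG and anti-Myc immunoprecipitation, and the circular RNA barcodes were reverse transcribed, amplified and sequenced. Target abundance for each binder is the median log2 ratio of FLAG to Myc barcode read proportions. Barcodes had to reach a proportion of at least 10^−7 in both replicates, each binder needed at least 3 barcodes per replicate, a pseudocount of 10^−6 was applied, and the two replicates were pooled.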

| Binder | median log2 fold change |
| --- | --- |
| B1 | -0.574 |
| B2 | 0.344 |
| B3 | -1.23 |
| B4 | 0.137 |
| B5 | 0.263 |
| B6 | -1.13 |
| B7 | 0.0488 |
| B8 | -1.49 |
| B9 | 0.0543 |
| B10 | -1.45 |
| B11 | 0.444 |
| B12 | 0.217 |
| B13 | -1.09 |
| B14 | 0.112 |
| B15 | -0.177 |
| B16 | -0.184 |
| B17 | -0.0213 |
| B18 | -0.558 |

| Binder | median log2 fold change |
| --- | --- |
| B19 | 0.0409 |
| B20 | -1.17 |
| B21 | 0.22 |
| B22 | -0.192 |
| B23 | -0.0113 |
| B24 | 0.155 |
| B25 | 0.235 |
| B26 | 0.257 |
| B27 | 0.163 |
| B28 | 0.101 |
| B29 | -0.521 |
| B30 | -0.372 |
| B31 | -0.486 |
| B32 | 0.077 |
| B33 | 0.213 |
| B34 | 0.354 |
| B35 | 0.151 |
